Reference: PubChem BioAssay
Values without a mark were called inactive. No rule for the calls is given here.

Each compound was assayed against Pantothenate synthetase (Mycobacterium tuberculosis (strain ATCC 25618 / H37Rv)) (UniProt P9WIL5) (assay: Coupled enzyme confirmation of inhibitors against recombinant Mtb PanC (AID 375;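 also: 0% = full reaction with vehicle and 100% = no enzyme background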)). Details: coupled enzyme assay; at 10 µM, hits give high values.
Sequence of Pantothenate synthetase (Mycobacterium tuberculosis (strain ATCC 25618 / H37Rv)) (P9WIL5 whole entry, looked up): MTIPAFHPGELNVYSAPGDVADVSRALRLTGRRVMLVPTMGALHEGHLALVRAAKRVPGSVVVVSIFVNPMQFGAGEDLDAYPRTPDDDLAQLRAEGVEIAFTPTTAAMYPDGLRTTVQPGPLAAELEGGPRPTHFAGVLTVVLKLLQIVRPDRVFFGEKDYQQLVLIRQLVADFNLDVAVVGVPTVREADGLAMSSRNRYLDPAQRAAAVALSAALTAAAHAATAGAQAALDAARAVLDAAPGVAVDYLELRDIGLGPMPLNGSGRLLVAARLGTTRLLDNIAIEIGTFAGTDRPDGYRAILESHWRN

| SMILES | inhibition [%] |
| --- | --- |
| Oc1ccc(C=Nc2cccc3ncccc23)c(O)c1 | 2 |
| Cc1cc(C(=O)Nc2c(F)cc(F)cc2Br)no1 | 0 |
| CC1(C)CC(=O)c2cnc(NCc3ccco3)nc2C1 | 0 |
| CN(C(=O)c1ccno1)c1nnc(-c2cnccn2)s1 | 2 |
| O=C(Nc1ccc(N2CCOCC2)cc1)c1cc2ccccc2o1 | 0 |
| C=Cn1c(N2CCOCC2)nc2c1c(=O)[nH]c(=O)n2C | 16 |
| CCOC(=O)c1cc2sccc2n1CC(=O)Nc1ccc2c(c1)OCCO2 | 0 |
| CC(C)(C)C(=O)N=C1SC2CS(=O)(=O)CC2N1c1ccc2c(c1)OCO2 (stereo not given) | 0 |
| CCOC(=O)C(C(C)=O)c1nc(C)nc2c1nnn2Cc1ccccc1Cl (stereo not given) | 0 |
| CCOc1ccccc1N1Cc2cc(C)c(C)cc2C1 | 0 |
| CC(C)(C)C1CCc2[nH]nc(C(=O)O)c2C1 (stereo not given) | 5 |
| O=C(NCCCn1ccnc1)c1cnn2c1NC(c1ccccc1)CC2C(F)(F)F (stereo not given) | 2 |
| COC(=O)c1ccnc(/C=N/O)c1 | 6 |
| CC(C)c1ncc(C(O)c2cccc3ccccc23)n1C (stereo not given) | 0 |
| CCOC(=O)C1=C(C)OC(N)=C(C#N)C1c1ccoc1 (stereo not given) | 0 |
| Nn1c(SCC(=O)Nc2ccc(F)cc2)nnc1-c1cccnc1 | 0 |
| O=C(COc1ccc2c(c1)OCO2)NC12CC3CC(CC(C3)C1)C2 | 4 |
| O=S(=O)(c1ccc(F)cc1)N1CCC(N2CCCC2)CC1 | 0 |
| CCCCS(=O)(=O)NC1=NCN(C2CCN(Cc3ccccc3)CC2)CN1 | 5 |
| Cn1cnnc1Sc1nc2c(c(=O)n(C)c(=O)n2C)n1C | 0 |

| SMILES | inhibition [%] |
| --- | --- |
| Cc1ccc(S(=O)(=O)N2CCCC(c3nnc4n3-c3ccccc3SC4)C2)cc1 (stereo not given) | 9 |
| O=C(c1ccco1)N1CCN(C2=NS(=O)(=O)c3ccccc32)CC1 | 0 |
| O=C(NC1CCN(Cc2ccccc2)CC1)C1CCN(S(=O)(=O)c2cccc3cccnc23)CC1 | 0 |
| N#CCCCCn1c(-c2cncs2)nc2ccccc21 | 0 |
| CC1CCN(Cc2ccc(NC(=O)C3CCN(c4nnc(-n5cccc5)s4)CC3)cc2)CC1 | 0 |
| COC(=O)c1ccc(CSc2nc3c(cnn3-c3ccc(F)cc3)c(=O)[nH]2)o1 | 4 |
| CC1CCCCN1C(=O)Cn1nnc(-c2cccnc2)n1 (stereo not given) | 0 |
| Cc1ccc2oc(=O)c3cnn(CC(=O)NCCC(C)C)c3c2c1 | 0 |
| O=C(COc1ccc(Cl)cc1)Nc1ncccn1 | 9 |
| CCOC(=O)Nc1cc(OCC)c(NC(=O)C2CC2)cc1OCC | 0 |
| COc1ccc(C2=Nn3c(nnc3-c3cccnc3)SC2)cc1 | 0 |
| COC(=O)c1c(N)sc(C(=O)N2CCOCC2)c1C | 0 |
| COc1ccc(N2CCN(CCCNC(=O)C3CCCN(S(=O)(=O)c4cnc[nH]4)C3)CC2)cc1 (stereo not given) | 0 |
| CC1CCN(C(=O)c2ccc(C(=O)N3CCC(C)CC3)cc2)CC1 | 0 |
| O=C(c1cc2n(n1)C(C(F)(F)F)CC(c1ccc(Cl)cc1)N2)N1CCCC1 (stereo not given) | 5 |
| c1ccc(-c2nnc(OCCN3CCOCC3)c3ccccc23)cc1 | 0 |
| Cc1cc(NC(=O)COC(=O)C2COc3ccccc3O2)no1 (stereo not given) | 4 |
| COc1ccc(OC)c(S(=O)(=O)Nc2ccc(O)c3ccccc23)c1 | 8 |
| Cc1cc(N2CCOCC2)nc2ccc(NC(=O)C3CCC(C)CC3)cc12 (stereo not given) | 0 |
| CCn1c(SCC(N)=O)nnc1-c1ccc(S(=O)(=O)N2CCN(C)CC2)cc1 | 0 |
